Assay outcomes as filed in PubChem BioAssay.
A selection: hits, their analogues and other compounds. The true share with any hit is near 19%.
TGFb SMAD3 inh: TGF-b pathway inhibition; hit rate 1.2% among 410,000; AID 588855; HepG2 CAGA-GFP TGF-b/SMAD3 reporter, GFP fluorescence, 18 h; TGF-beta stimulated, 500 pg/mL final; Potency, µM (top dose mostly 46.1 µM), inactives show top-dose activity, negative = inhibition, most hits filed as inhibitors; further: potency means the concentration at half of the fitted maximal effect; on the % scale 0 is the no-effect control and ±100 the full control effect; nearly all actives have a fitted effect of over 65% in size
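Smad-responsive CAGA-GFP expression was quantified in HEPG2 cells exposed to compounds and 500 pg/mL final TGF-beta for 18 h at 37 degrees C; unstimulated wells defined full inhibition.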
ASM inhibitor: blocks human secretory acid sphingomyelinase; hit rate 0.006% among 340,000; Potency, µM (highest dose often 57.5 µM), for inactives: top-dose activity change, negative = inhibition, hits mostly inhibitors; AID 504937; P17405; placental ASM, HMU-PC fluorogenic substrate, 60 min; further: potency means the concentration at half of the fitted maximal effect
Target sequence (P17405 47-631 limits assumed): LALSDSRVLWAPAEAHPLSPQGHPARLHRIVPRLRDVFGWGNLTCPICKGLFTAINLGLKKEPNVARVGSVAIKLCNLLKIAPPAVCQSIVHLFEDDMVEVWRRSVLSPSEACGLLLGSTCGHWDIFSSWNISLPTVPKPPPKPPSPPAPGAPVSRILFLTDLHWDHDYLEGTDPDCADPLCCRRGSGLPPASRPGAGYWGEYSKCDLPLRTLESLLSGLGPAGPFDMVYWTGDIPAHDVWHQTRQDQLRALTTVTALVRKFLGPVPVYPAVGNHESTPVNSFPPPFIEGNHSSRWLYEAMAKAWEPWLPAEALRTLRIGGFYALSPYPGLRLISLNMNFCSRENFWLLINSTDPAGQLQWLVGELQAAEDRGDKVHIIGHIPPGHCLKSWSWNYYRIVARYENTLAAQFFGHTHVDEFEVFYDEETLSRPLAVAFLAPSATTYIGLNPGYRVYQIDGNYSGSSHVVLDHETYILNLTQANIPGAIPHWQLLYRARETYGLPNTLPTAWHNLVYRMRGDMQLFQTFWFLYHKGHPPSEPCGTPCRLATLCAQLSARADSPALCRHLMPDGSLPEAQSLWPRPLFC
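qHTS format. ASM enzyme prepared from human placenta hydrolyses the fluorogenic substrate HMU-PC0 (9 uM final) over 60 min at 37 °C after a 10 min compound preincubation.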
DT40 TDP1 CPT: DT40-hTDP1 cell growth loss with CPT. chicken DT40 Tdp1-/-;hTDP1 cells + 20 nM CPT, ATP luminescence, 48 h. Potency, µM (series often up to 46.2 µM), without a hit: top-dose activity change, negative = growth inhibition, hits mostly inhibitors. AID 686979. hit rate 12% among 420,000; further: potency means the concentration at half of the fitted maximal effect; on the % scale 0 is the no-effect control and ±100 the full control effect; nearly all actives have a fitted effect of over 55% in size
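Chicken DT40 Tdp1-/- cells stably complemented with human TDP1 were seeded at 400 cells/well in medium containing 20 nM camptothecin, exposed to pin-transferred compounds, and grown at 37 °C for at least 48 hr. Viability was read as ATP luminescence.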
DT40 TDP1 no CPT: qHTS for Inhibitors of human tyrosyl-DNA phosphodiesterase 1 (TDP1): qHTS in cells in absence of CPT | Potency, µM (titrated, usually from 46.2 µM), inactives show at the top dose activity change, negative = growth inhibition, most hits filed as inhibitors | DT40 Tdp1-/- hTDP1 cells, no CPT, ATP luminescence, 48 h | hit rate 15% among 420,000; further: potency means the concentration at half of the fitted maximal effect; on the % scale 0 is the no-effect control and ±100 the full control effect; nearly all actives have a fitted effect of over 55% in size
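Chicken DT40 Tdp1-/- cells stably complemented with human TDP1 were seeded at 400 cells/well with DMSO in place of 20 nM camptothecin. After compound pinning, cells grew at least 48 hr at 37 °C; viability read by CellTiter-Glo luminescence.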
IL1B secr inh: blocks inflammasome-driven IL-1 beta release; THP-1 LPS/ATP IL-1B secretion, AlphaLISA, 16 h; stronger effect = lower value; activity change, % at 57.5 µM; hit rate 4.7% among 360,000; in the data active means activity change below about -50%; inconclusive means mostly about -30% to -49%; further: on the % scale 0 is the no-effect control and ±100 the full control effect
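THP-1 cells pretreated 1 hr with compounds (up to 57.5 uM final), then stimulated with LPS (250 ng/mL final) plus ATP (1.25 mM final); secreted IL-1B measured by AlphaLISA after 16 hr, decreased signal indicating inhibition.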
HepG2 tox: HepG2 cytotoxicity, counter-screen for TGF-b inhibitors. HepG2 CAGA-GFP viability, ATP luminescence, 18 h. Potency, µM (series often up to 46.1 µM), for inactives: at the top dose activity change, negative = cytotoxicity, hits mostly cytotoxic. hit rate 0.76% among 410,000. AID 588856; further: potency means the concentration at half of the fitted maximal effect
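CellTiter-Glo luminescence gave cytotoxicity after 18 hours at 37 degrees C. The cells were HepG2 CAGA-GFP in 1% FBS DMEM, stimulated with 500 pg/mL TGF-beta after compound addition. %Activity was normalised to no-cell wells (complete cell-killing) and DMSO (no toxicity), and curves were fitted and classified.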
* = called active by the depositor; i = inactive; u = inconclusive; x = no result shown; [ ] = remark or other dose. Unless noted, the call rests on the fitted dose curve; in most records, active means well fitted curve in the direction sought with a large enough effect; inconclusive means small, poorly fitted or top-dose-only effect, or another doubt; inactive means no such curve, though single readings can be large; an effect the other way counts as inactive or inconclusive.

SMILES | TGFb SMAD3 inh | ASM inhibitor | DT40 TDP1 CPT | DT40 TDP1 no CPT | IL1B secr inh | HepG2 tox
CCC(CC)NC(=O)Nc1cccc(C)c1C | -4.8% | 1.9% | -14.2% | -1.4% | -10.1 | 2.1%
COc1ccc(C)cc1S(=O)(=O)N(C)CC(=O)NC1CCCCCC1 | 13.7% | -0.1% | -9.1% | -9.0% | 0.7 | -11.0%
Cc1ccccc1OCCCCCCN1CCNCC1 | -3.2% | -0.5% | 23.1µM* | 16.4µM* | -73.5* | -1.1%
COc1ccc(C(=O)Nc2cc3c4c(c2)C(C)C(=O)N4CCC3)cc1 (stereo not drawn) | -5.3% | 2.3% | u | -12.3% | -10.4 | -19.0%
CCN1C(=O)C(C)C=C(C)C=C1C (stereo not drawn) | -0.6% | x | 1.5% | -0.4% | -5.7 | -10.2%
Cc1cccc(N2CCN(CCNC(=O)Nc3ccc(Cl)cc3)CC2)c1C | u | x | 13µM* | 13µM* | x | -4.1%
Cc1ccc(OCc2nnc(N)s2)cc1C | 15.7% | -2.4% | -0.9% | -13.5% | 12.3 | -3.9%
N=c1c2c(-c3ccccc3)c(-c3ccccc3)n(Cc3ccccc3)c2ncn1CCO | u | -3.6% | -117.6% | -119.9% | -107.4* | -52.7%
CCN(CC)C1CCN(C(=O)c2cc(COc3cccc4cccnc34)on2)C1 (stereo not drawn) | 10.1% | -1.8% | -10.8% | 19.7% | -1.6 | 4.6%
Cc1nc(-c2c(C(F)(F)F)noc2-c2ccc(O)cc2O)cs1 | -12.0% | -1.7% | u | u | 0.0 | -19.1%
CC(C)N(Cc1nccn1C)C(=O)c1cc(COc2ccc(F)cc2Cl)on1 | 2.5% | -0.3% | 14.6µM* | u | -1.7 | 11.5%
COc1ccc(-c2nc(S(=O)(=O)c3ccccc3)c(N3CCC(C)CC3)o2)cc1 | u | x | 20.6µM* | 11.6µM* | x | 3.1%
CCCCN(C)C(=O)C1CCCN(c2ncnc3onc(C)c23)C1 (stereo not drawn) | -26.8% | x | 5.17µM* | 1.84µM* | x | -13.1%
COc1ccc(-c2csc(C(C)(O)c3ccc(OC)cc3)n2)cc1 (stereo not drawn) | -5.8% | x | 14.6µM* | u | 44.6 | -18.3%
COc1ccc(NC(=O)CSc2ccc(-c3sc(C)nc3C)nn2)cc1 | -13.5% | -0.8% | -23.8% | u | i | 22.2%
CCC1Oc2ccc(C)cc2N(CC(=O)N2CCN(c3ccc(F)cc3)CC2)C1=O (stereo not drawn) | u | 1.6% | 20.6µM* | 18.4µM* | -25.3 | -16.9%
CCNC(=O)N(C)c1c(CC)nc2ccc(C(=O)N3CCN(C(C)=O)CC3)cn12 | 10.0% | x | -3.8% | 6.2% | 28.2 | 7.6%
O=C(NC1CCCCC1)C(c1ccco1)N(C(=O)c1csnn1)C1CCCC1 (stereo not drawn) | -26.5% | -1.4% | u | 16.4µM* | 0.0 | -27.4%
CN(Cc1nccs1)C(=O)C1CCC(=O)N(CCCc2ccccc2)C1 (stereo not drawn) | 6.6% | 1.9% | -22.8% | 4.8% | 1.7 | 12.1%
O=C(CN1C(=O)NC2(CCCc3ccccc32)C1=O)Nc1ccccc1OC(F)F (stereo not drawn) | 0.4% | -1.4% | -4.4% | 13.4% | -5.2 | -13.2%
Cc1cnc(-n2ncc(C(=O)NCC(C)(C)N3CCOCC3)c2C(C)C)nc1-c1ccc(F)cc1 | x | x | 5.2% | -5.0% | x | x
O=C(Nc1c2c(nn1-c1ccccc1)CS(=O)(=O)C2)c1ccc2c(c1)OCO2 | u | 1.9% | -5.6% | 1.1% | -16.1 | -11.8%
C[C@H]1CN([C@@H](C)CO)S(=O)(=O)c2ccc(C3=CCCC3)cc2O[C@@H]1CN(C)C(=O)C1CCCCC1 | u | x | -94.2% | -110.5% | -50.6* | -37.8%
COc1cccc(N(C(=O)c2nc3nccc(C)n3n2)c2nc3ccccc3s2)c1 | -13.9% | -4.3% | u | u | -91.6* | -23.9%
COc1ccc(S(=O)(=O)N2CCCCC2)cc1 | -16.0% | 2.5% | -17.9% | -3.7% | 5.7 | 0.2%
SMILES | TGFb SMAD3 inh | ASM inhibitor | DT40 TDP1 CPT | DT40 TDP1 no CPT | IL1B secr inh | HepG2 tox
O=C(CCCCCn1c(=O)[nH]c2ccsc2c1=O)N1CCCCC1 | 4.4% | 3.5% | -15.1% | -14.1% | 9.3 | -12.9%
COCCNC(=O)CC(=O)N/N=C/c1cccc(C(=O)OC)c1 | -6.0% | -2.1% | 2.3% | 8.2% | -10.6 | 7.7%
CC(=O)c1ccc(Nc2c3c(nc4ccccc24)CCCC3)cc1 | -7.9% | -8.6% | 14.6µM* | 18.4µM* | -0.1 | -35.9%
CCCCN(CC)C(=O)C1CCCN(c2ncnc3onc(C)c23)C1 (stereo not drawn) | -15.9% | x | 18.4µM* | 20.6µM* | x | -11.3%
O=S(=O)(Nc1ccc(OC(F)F)cc1)c1ccc(-c2ccon2)s1 | 0.0% | -3.7% | 0.8% | u | 24.2 | -19.0%
Cc1ccc(-n2ncc(C(=O)Nc3ccc4c(c3)OCCO4)c2C2CCN(C(=O)OC(C)(C)C)CC2)cc1 | -19.9% | x | 20.6µM* | 20.6µM* | x | -27.2%
CC(=O)N1c2ccc(S(=O)(=O)NCC3CCC(C(=O)NC4CCCCC4C)CC3)cc2CC1C (stereo not drawn) | -14.0% | -1.1% | u | u | 41.9 | -5.5%
CN(C)CCCN(C(=O)C1COc2ccccc2O1)c1nc2ccc(F)cc2s1 (stereo not drawn) | -8.3% | -0.9% | u | u | -9.6 | -12.0%
CCS(=O)(=O)c1ccc(O)c(NC(=O)Nc2ccccc2OC)c1 | 4.7% | -1.2% | -1.6% | -17.6% | 16.3 | -5.5%
Cc1cc(Cl)ccc1NC(=O)CN1C(=O)C(=O)c2ccccc21 | -13.9% | x | 5.8µM* | 4.11µM* | x | -31.1%
Cc1cc(-c2csc(N)n2)c(C)n1Cc1ccco1 | -6.8% | 1.2% | -1.4% | 0.7% | 12.3 | -19.7%
CC(=O)c1cc(-c2ccc(F)cc2)n(CC(=O)NC2CCCCCC2)c1C | -16.7% | x | u | 16.4µM* | x | 6.6%
CCN1CCN(c2ccc(S(=O)(=O)N3CCOCC3)cc2NC(=O)c2ccc(OCC(C)C)cc2)CC1 | 10.1% | 1.3% | u | u | 3.3 | -0.8%
Cc1ccc(S(=O)(=O)N2CCN(c3nc(-c4ncco4)nc4ccccc34)CC2)cc1 | x | x | 11.2µM* | 11.2µM* | x | x
